# In PubChem BioAssay AID2685 (National Center for Advancing Translational Sciences (NCATS), 2010):
# About 2,100 (0.66%) of roughly 320,000 compounds were called active. Inconclusive results (about 53%) are left out. The call rests on the fitted dose curve; in most records, active means well fitted inhibition curve with a large enough effect in the signal ratio, with a control signal flat (not every such curve was filed as active); inconclusive means small, poorly fitted or top-dose-only effect, or effect the other way, or a change in a side signal; inactive means flat fitted curve, though single readings scatter; the % refers to the signal ratio. The sample as a whole holds a higher share of actives than the screen did.
# Assay: qHTS Assay for Lipid Storage Modulators in Drosophila S3 Cells;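 on cell number change: cells counted by Cell Tracker Red CMTPX staining in the red channel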; on lipid storage change, negative = inhibition: on the % scale 0 is the no-effect control and ±100 the full control effect
# Conditions: BODIPY lipid droplet fluorescence, 18-24 h, cells fed with added oleic acid; cell number change: measured here: cell count max response; series mostly up to 46.1 µM; lipid storage change, negative = inhibition: at the top concentration
# Procedure, shortened: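 Drosophila S3 cells got compounds at several concentrations plus oleic acid (400 uM solution). Laser-scanning cytometry with 488 nm excitation read lipid droplets at 500-530 nm and cells at 575-640 nm. Percent activity was relative to 20 uM Triacsin C.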
# Potency means the concentration at half of the fitted maximal effect.
Compound,"lipid storage change, negative = inhibition",cell number change,outcome,Potency
CCCC(=O)Nc1nc(C(=O)OCC)cs1,-10.7% (inactive),-4.4%,–,–
CCS(=O)(=O)n1nc(-c2ccco2)nc1N,0.971% (inactive),19.9%,–,–
Clc1cccc(NC2=NCCC2)c1,–,-7.84%,–,25.9 µM (active)
N#C/C(=C\c1ccccc1OCC(=O)O)c1nc2ccccc2[nH]1,-13.5% (inactive),–,–,–
CCc1c(C(C)S(=O)(=O)c2ccc(C)cc2)[nH]c(=O)n1-c1ccc(C)cc1 (stereo not drawn),–,-0.34%,–,29.1 µM (active)
CC1(C)C2CCC(C2)C1(C)NC(=O)C[N+](C)(C)C (stereo not drawn),-8.8% (inactive),7.74%,–,–
CCCOc1ccc(/C=N/Nc2ccc(C(=O)O)cc2)c(OCCC)c1,15.7% (inactive),9.43%,–,–
Fc1ccc(-c2csc(-c3ccncc3)n2)cc1,4.09% (inactive),8.89%,–,–
CSc1ccc(NC(=O)N2CCN(c3nc4ccccc4s3)CC2)cc1,–,–,inactive,–
CCCCn1c(N)c(N(CC)C(=O)c2ccccc2C(F)(F)F)c(=O)[nH]c1=O,–,-2.38%,inactive,–
O=C(CSc1nccc(=O)[nH]1)Nc1ccc(N2CCOCC2)cc1,10.1% (inactive),4.96%,–,–
C=CCn1c(SCc2nc3ccccc3nc2C)nnc1-c1ccoc1C,11.7% (inactive),-18.3%,–,–
C/C(=N\NC(=O)c1ccc(C)cc1)c1c(C)[nH]n(-c2ccccc2)c1=O,–,-9.89%,–,9.2 µM (active)
Cc1cc2cc(CN(Cc3cccs3)S(=O)(=O)c3ccc4c(c3)OCCO4)c(=O)[nH]c2cc1C,19.7% (inactive),5.28%,–,–
N#C/C(=C\c1cccs1)C(=O)NCc1ccccc1,-2.68% (inactive),-1.86%,–,–
CC1(C)CC(=O)C2=C(C1)OC(N)=C(C#N)C2c1ccsc1 (stereo not drawn),–,–,inactive,–
CCCc1cc(=O)oc2cc(OCC(=O)N3C[C@H]4C[C@@H](C3)c3cccc(=O)n3C4)c(Cl)cc12,-2.74% (inactive),3.02%,–,–
CCCCNc1c(-c2ccc(-c3cccc(Cl)c3)cc2)nc2ccccn12,–,5.08%,–,23.1 µM (active)
CS(=O)(=O)c1ccccc1-c1nnc(NC(=O)c2ccc(S(=O)(=O)N3CCCC3)cc2)o1,–,–,inactive [at 0.0737 µM],–
C/C(=N\NC(=O)c1cccc([N+](=O)[O-])c1)c1cccc(NC(=O)C2CC2)c1,11.2% (inactive),-1.94%,–,–
CC1CCN(C(=O)c2ccccc2NS(=O)(=O)c2ccccc2)CC1,-2.04% (inactive),7.63%,–,–
O=C(NNc1nc2c(F)cc(F)cc2s1)c1ccccc1,21.3% [at 9.22 µM] (inactive),6.06%,–,–
COc1ccc(C(C(=O)NC2CCCC2)N(Cc2cccnc2)C(=O)Cc2cccs2)c(OC)c1 (stereo not drawn),–,-10.9%,–,7.31 µM (active)
Cc1c(C(=O)N(Cc2ccccc2)C2CCS(=O)(=O)C2)oc2ccccc12 (stereo not drawn),23.8% (inactive),19%,–,–

Compound,"lipid storage change, negative = inhibition",cell number change,outcome,Potency
CCCCn1c(=O)[nH]c(=O)c2c1nc(-c1ccc(OC)c(Br)c1)n2CC(C)C,–,9.66%,–,0.326 µM (active)
CCOc1ccccc1NS(=O)(=O)c1ccc(OC)c(OC)c1,3.17% (inactive),-6.31%,–,–
CC(NC(=O)C1CCCN(C(=O)N(C)C)C1)c1ccccc1 (stereo not drawn),–,2.04%,–,25.9 µM (active)
Cc1ccc(CNC(=O)C2CCN(c3nnc(N4CCCC4=O)s3)CC2)cc1,-27.3% (inactive),24.8%,–,–
CCOC(=O)Nc1ccc(S(=O)(=O)N2CCC(C)CC2)cc1,6% (inactive),5.9%,–,–
O=C(c1ccc(CS(=O)Cc2ccccc2Cl)o1)N1CCN(c2ccccn2)CC1 (stereo not drawn),–,–,inactive,–
O=C(CCNC(=O)N1CC(=O)Nc2ccccc21)Nc1ccc(Br)cc1F,–,-22.5%,inactive,–
O=C(O)c1c(-n2cccc2)sc2c1CCCC2,11.6% (inactive),1.31%,–,–
CC(=O)c1c(C)n(CC(=O)NCc2ccc3c(c2)OCO3)c2ccccc12,–,–,inactive,–
O=C(CSc1ccccc1)Nc1cccc(S(=O)(=O)N2CCOCC2)c1,–,-14.2%,inactive,–
COc1ccc(NS(=O)(=O)c2ccc(N3CC(O)=C(c4ccccc4)C3=N)cc2)cc1,12.1% (inactive),18.3%,–,–
CSc1ccccc1NC(=O)CN(Cc1ccccc1)S(C)(=O)=O,–,–,inactive,–
O=c1[nH]c2ccccc2nc1/C=C/c1ccc(F)cc1,–,28.9%,–,9.2 µM (active)
O=C(Nc1ccccn1)c1cc(-n2cnnc2)ccc1Cl,1.83% (inactive),-4.08%,–,–
COc1ccc(C(C)N2CC34C=CC(O3)C(C(=O)OCC(C)C)C4C2=O)cc1 (stereo not drawn),2.76% (inactive),-0.854%,–,–
CC(C)CNS(=O)(=O)c1ccc(OCC(=O)Nc2ccc3c(c2)OCCO3)cc1,22.1% (inactive),–,–,–
COCCn1c(Cc2ccccc2)nnc1SCC(=O)Nc1cc(C)on1,-1.8% (inactive),–,–,–
COc1ccc(C(C)=O)cc1COC(=O)c1cc(=O)c2ccccc2o1,–,5.13%,–,18.4 µM (active)
O=c1c(Cl)c(NCc2ccco2)cnn1C12CC3CC(CC(C3)C1)C2,-19% (inactive),-8.21%,–,–
Cc1ccc(-c2cc(C(F)(F)F)n3ncc(C(=O)NCc4ccco4)c3n2)cc1,-6.97% (inactive),-26.7%,–,–
CCOC(=O)c1sc(Nc2cccc(C)c2C)nc1C,–,–,inactive,–
COc1cc(/C=C2\C(=O)N(C)C(=S)N2C)ccc1O,2.76% (inactive),-9.16%,–,–
CCOC(=O)N1CCN(C(=O)c2ccc(Cn3c(=S)[nH]c4cc(OCC)c(OCC)cc4c3=O)cc2)CC1,7.39% (inactive),–,–,–
